Experimental data reported in PubChem BioAssay (NCI).
The panel holds about 83,000 compounds, 20% with a hit somewhere; the sample as a whole holds those more often.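 Growth was measured after 48 h exposure to one concentration of compound in 96-well plates. Values under 10 count as active.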 Unmarked numbers belong to inactive results. Calls of active or inactive are those of the source.

Experiments:
Assay in all cases: NCI-60 one-dose screen, 48 h (100 = growth as untreated, 0 = no growth, -100 = all killed)
Conditions in all cases: 10 µM unless noted
[1] = tested on: SR leukemia
[2] = tested on: OVCAR-8 ovarian
[3] = tested on: OVCAR-5 ovarian
[4] = tested on: OVCAR-4 ovarian
[5] = tested on: SK-OV-3 ovarian
[6] = tested on: IGROV1 ovarian
[7] = tested on: OVCAR-3 ovarian
[8] = tested on: HS 578T breast
[9] = tested on: NCI/ADR-RES ovarian

SMILES: N[C@H]1CCC[C@@H]1NCCCCN1C(=O)c2cccc3cc([N+](=O)[O-])cc(c23)C1=O
- growth [1]: -6.77% (active)
- growth [2]: 37.1%
- growth [3]: 73.6%
- growth [4]: 44.5%
- growth [5]: 42.1%
- growth [6]: 34.5%
- growth [7]: 53%
- growth [8]: 65.4%
- growth [9]: 77%

SMILES: O=C(Nc1ccc(Br)cc1)C1=NCCCCN1
- growth [1]: 107%
- growth [2]: 74.8%
- growth [3]: 84.6%
- growth [4]: 96.5%
- growth [5]: 96.1%
- growth [6]: 87.5%
- growth [7]: 103%
- growth [8]: 97.1%
- growth [9]: 82.5%

SMILES: Cc1ccc(CNc2c3ccccc3nc3ccccc23)cc1
- growth [1]: -0.81% (active)
- growth [2]: 21.8%
- growth [3]: 38.1%
- growth [4]: 24.5%
- growth [5]: 46.9%
- growth [6]: 19.4%
- growth [7]: 34.1%
- growth [8]: 38.5%
- growth [9]: 26.1%

SMILES: O=C(NC1CC(F)C1)c1cc2cccnc2n1-c1ccc(Cl)c(Cl)c1 (configuration not stated)
- growth [1]: 104%
- growth [2]: 95.4%
- growth [3]: 94.8%
- growth [4]: 95.4%
- growth [5]: 104%
- growth [6]: 86.7%
- growth [8]: 99.2%

SMILES: COc1ccc(N2CCN(C(=O)c3sc4nc(C)c(Br)c(C)c4c3N)CC2)cc1
- growth [1]: 97.4%
- growth [2]: 97.6%
- growth [3]: 90.5%
- growth [5]: 90.1%
- growth [6]: 91.2%
- growth [7]: 98.3%
- growth [8]: 92.8%
- growth [9]: 101%

SMILES: CCCCCCCCCCCCCOC(=O)c1c(C)[nH]c(/C=C2\N=C(c3ccc[nH]3)C=C2OC)c1C
- growth [1]: -10.8% (active)
- growth [2]: 18.3%
- growth [3]: 44%
- growth [4]: 55.8%
- growth [5]: 47.4%
- growth [6]: 22%
- growth [7]: 11.3%
- growth [8]: 18%
- growth [9]: 22.5%

SMILES: CC1(C)N=C(N)N=C(N)N1c1cccc(CCc2ccccc2)c1
- growth [1]: 28.5%
- growth [3]: 49.2%
- growth [4]: 72.1%
- growth [5]: 58.9%
- growth [6]: 30.3%
- growth [7]: 22.8%
- growth [8]: 70.4%
- growth [9]: 111%

SMILES: Cc1ccc(/C=C/C(=O)c2cccc(OCCCOc3cccc(C(=O)/C=C/c4ccc(C)cc4)c3)c2)cc1
- growth [1]: 25.9%
- growth [2]: 87.5%
- growth [3]: 124%
- growth [4]: 65.3%
- growth [5]: 99.2%
- growth [6]: 77.2%
- growth [7]: 82.4%
- growth [8]: 86.1%
- growth [9]: 91.4%

SMILES: CCSc1oc(C)nc1[P+](c1ccccc1)(c1ccccc1)c1ccccc1
- growth [1]: 36.2%
- growth [2]: 21.5%
- growth [4]: 38.2%
- growth [5]: 28%
- growth [6]: 30.3%
- growth [7]: 15.8%
- growth [8]: 56.3%
- growth [9]: 97.8%

SMILES: CN1C(=O)/C(=C2\SC(=Nc3ccccc3)N(Nc3ccccc3)C2=O)c2ccccc21
- growth [1]: 117%
- growth [2]: 102%
- growth [3]: 104%
- growth [4]: 111%
- growth [5]: 98%
- growth [6]: 79.5%
- growth [7]: 110%
- growth [8]: 107%
- growth [9]: 102%

SMILES: CC1=C(CCC(C)NCc2ccc(OCCCN3CCCCC3)cc2)C(C)(C)CCC1 (configuration not stated)
- growth [1]: -43.4% (active)
- growth [2]: -45.4% (active)
- growth [3]: -49.8% (active)
- growth [4]: -4.46% (active)
- growth [5]: -74.1% (active)
- growth [6]: -36.6% (active)
- growth [7]: -70.4% (active)
- growth [8]: -52.9% (active)
- growth [9]: -40.5% (active)

SMILES: CCNc1ccc(-c2nc3ccccc3n3cccc23)cc1
- growth [1]: 76.4%
- growth [2]: 80.9%
- growth [3]: 71%
- growth [4]: 72.7%
- growth [5]: 72.4%
- growth [6]: 64%
- growth [7]: 78.7%
- growth [8]: 78.6%
- growth [9]: 80.6%

SMILES: COc1ccc2c(c1)c(-c1nc(-c3c[nH]c4ncccc34)cs1)cn2CCCN1CCOCC1
- growth [1]: 6.64% (active)
- growth [2]: 25.3%
- growth [3]: 68.1%
- growth [4]: 41.5%
- growth [5]: 51.8%
- growth [6]: 22.9%
- growth [7]: 44%
- growth [8]: 2.12% (active)
- growth [9]: 43.4%

SMILES: Nc1nc(N)c2c(n1)NC(c1cccc(Nc3ccnc4cc(C(F)(F)F)ccc34)c1)CC(c1ccc(Br)cc1)=N2 (configuration not stated)
- growth [1]: 0.0412% (active)
- growth [2]: 66%
- growth [3]: 107%
- growth [4]: 77.5%
- growth [5]: 57.2%
- growth [6]: 58.8%
- growth [7]: 38.1%
- growth [8]: 68.4%
- growth [9]: 56.5%

SMILES: Oc1c(CN2CCCC2)cc(CSCc2ccccc2)c2cccnc12
- growth [1]: -7.76% (active)
- growth [2]: 7.91% (active)
- growth [3]: 41.8%
- growth [4]: -2.42% (active)
- growth [5]: -15.6% (active)
- growth [6]: -3.98% (active)
- growth [7]: 5.77% (active)
- growth [8]: 64.5%
- growth [9]: -46.4% (active)

SMILES: CCN1C(=O)N(CC)C2Nn3c(s/c(=C\c4ccccc4Br)c3=O)=NC21 (configuration not stated)
- growth [1]: 15.7%
- growth [2]: 15.4%
- growth [5]: 44.7%
- growth [6]: 25.7%
- growth [7]: -7.24% (active)
- growth [8]: 11.4%
- growth [9]: 5.54% (active)

SMILES: Clc1ccc(-c2cc(-c3ccccc3)nc(NCCNc3ccnc4cc(Cl)ccc34)n2)cc1
- growth [1]: 29.2%
- growth [2]: -55.9% (active)
- growth [3]: 48.9%
- growth [4]: -69.4% (active)
- growth [5]: 100%
- growth [6]: -61.3% (active)
- growth [7]: -90.6% (active)
- growth [8]: -17.5% (active)
- growth [9]: -63.4% (active)

SMILES: CCCCCCCCCCCCCCCCCCOc1ccccc1CC(=O)NCC[N+]1(C)CCCCC1
- growth [1]: 26.3%
- growth [2]: 57.1%
- growth [3]: 30%
- growth [4]: 40.3%
- growth [5]: 77%
- growth [6]: -8.66% (active)
- growth [7]: 46.5%
- growth [8]: 61.8%
- growth [9]: 104%

SMILES: COc1ccc(Cn2cc(C(=O)N=Nc3c(O)[nH]c4c(C)cccc34)nn2)cc1
- growth [1]: 76.6%
- growth [2]: 67.6%
- growth [3]: 93.6%
- growth [5]: 110%
- growth [6]: 84.8%
- growth [7]: 46.7%
- growth [8]: 84.1%
